Screens deposited in PubChem BioAssay by National Center for Advancing Translational Sciences (NCATS).
Compounds with a hit are over-represented: about 17% of the library has one in this group of screens.
HT1080 IDH1KD tx = qHTS for induction of synthetic lethality in tumor cells producing 2HG: qHTS for the HT-1080-IDH1KD cell line; HT-1080 IDH1 knockdown viability, ATP luminescence, 48 h; Potency, µM (doses to about 46.1 µM), for the others: top-dose activity, negative = toxicity, hits mostly cytotoxic; 2% of 360,000 active; AID 686971, 2013;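 also: 0% = DMSO wells and -100% = cell-free medium wells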
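Luminescent ATP read-out (CellTiter-Glo, 10 min at room temperature) after 48 h compound exposure at 37 °C gave viability of IDH1-knockdown HT-1080 cells. Activity was normalised to DMSO and cell-free wells, then fitted as concentration-response curves.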
HepG2 tox = qHTS for Inhibitors of TGF-b: Cytotox Counterscreen | HepG2 CAGA-GFP viability, ATP luminescence, 18 h | Potency, µM (doses to about 46.1 µM), inactives show top-dose activity change, negative = cytotoxicity, usual class: cytotoxic | 0.76% of 410,000 active
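HepG2 CAGA-GFP cells (1000/well, DMEM with 1% FBS) received compound, then TGF-beta at 500 pg/mL final, and were incubated 18 hours at 37 degrees C. Viability was read by CellTiter-Glo luminescence. Media-only wells were set as complete cell-killing and DMSO as no toxicity.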
TDP1 cell noCPT = qHTS for Inhibitors of human tyrosyl-DNA phosphodiesterase 1 (TDP1): qHTS in cells in absence of CPT | Potency, µM (series often up to 46.2 µM), without a hit: top-dose activity change, negative = growth inhibition, usual class: inhibitors | AID 686978, 2013 | 15% of 420,000 active | DT40 Tdp1-/- hTDP1 cells, no CPT, ATP luminescence, 48 h; also: % is scaled to controls: 0 for no effect and ±100 for the full control effect; nearly all actives have a fitted effect of over 55% in size
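Growth of hTDP1-complemented DT40 Tdp1-knockout cells is measured by ATP luminescence after at least 48 hr compound exposure at 37 °C, with DMSO substituting for the 20 nM CPT used in the parallel screen.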
TGFb SMAD3 inh = qHTS for Inhibitors of TGF-b; HepG2 CAGA-GFP TGF-b/SMAD3 reporter, GFP fluorescence, 18 h; TGF-beta stimulated, 500 pg/mL final; Potency, µM (top dose mostly 46.1 µM), without a hit: at the top dose activity, negative = inhibition, hits mostly inhibitors; 1.2% of 410,000 active; also: % is scaled to controls: 0 for no effect and ±100 for the full control effect; nearly all actives have a fitted effect of over 65% in size
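TGF-beta reporter screen: HEPG2 CAGA-GFP, 1% FBS, 500 pg/mL TGF-beta final, 18 h; per-cell GFP summed per well; curves fitted and categorized by class.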
TDP1 cell CPT = qHTS for Inhibitors of human tyrosyl-DNA phosphodiesterase 1 (TDP1): qHTS in cells in presence of CPT; chicken DT40 Tdp1-/-;hTDP1 cells + 20 nM CPT, ATP luminescence, 48 h; Potency, µM (titrated, usually from 46.2 µM), for the others: top-dose activity change, negative = growth inhibition, actives largely listed as inhibitors; 12% of 420,000 active; also: % is scaled to controls: 0 for no effect and ±100 for the full control effect; nearly all actives have a fitted effect of over 55% in size
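Cell growth measured by CellTiter-Glo luminescence after a minimum 48 h, 37 C compound exposure with 20 nM CPT in Tdp1-knockout DT40 cells stably expressing hTDP1, seeded 400/well; qHTS titration format.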
HT1080NT lethal = qHTS for induction of synthetic lethality in tumor cells producing 2HG: qHTS for the HT-1080-NT fibrosarcoma cell line; Potency, µM (doses to about 46.1 µM), for inactives: at the highest dose activity, negative = less viability, actives largely listed as cytotoxic; HT-1080-NT fibrosarcoma viability, CellTiter-Glo ATP luminescence, 48 h; 1.6% of 360,000 active;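 also: NT is the 2HG producing partner of a matched IDH1 knockdown line; 0% = DMSO-treated cells and -100% = media-only wells without cells; nearly all actives have a fitted effect of over 55% in size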
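750 cells/well, RPMI + 5% FBS; 2 h settle, compound pin-transfer, 48 h at 37 degrees C. CellTiter-Glo 10 min RT, luminescence. Normalized to DMSO and media-only wells.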
* hit, by the source's call; ? = inconclusive; . = no result given; ! = a repeat was not active; [ ] = another dose, or the depositor's remark. Calls follow the shape of the dose curve; as a rule, active = well fitted curve in the direction sought with a large enough effect; inconclusive = small, poorly fitted or top-dose-only effect, or another doubt; inactive = no such curve, though single readings can be large; an effect the other way counts as inactive or inconclusive. Potency is read from the fitted curve at half-maximal effect.

SMILES	HT1080 IDH1KD tx	HepG2 tox	TDP1 cell noCPT	TGFb SMAD3 inh	TDP1 cell CPT	HT1080NT lethal
CC(C)CC(NC(=O)/C(=C/c1ccco1)NC(=O)c1ccc(Br)o1)C(=O)O (stereo not drawn)	22.5%	-0.6%	-8.6%	13.1%	1.3%	4.0%
Cc1ccn2c(Nc3ccccc3C)c(-c3ccccn3)nc2c1	9.2µM*	15.8µM*!	2.91µM*	12.6µM*	16.4µM*	14.6µM*
COC(=O)c1cccc(-c2ccc(C(c3c(C)[nH][nH]c3=O)c3c(C)[nH][nH]c3=O)o2)c1	?	-51.7%	23.1µM*	?	7.31µM*	?
COc1cc(CNC(=O)c2ccc3nc(CCc4ccccc4)oc3c2)cc(OC)c1OC	.	-0.8%	20.6µM*	-15.1%	20.6µM*	.
Cc1ccc2c(c1)C(=O)C(=O)N2CCCOc1ccccc1C	-28.8%	-21.3%	2.91µM*	?	3.26µM*	?
COc1ccc(-c2ccc(CCC(=O)O)n2CC(=O)Nc2ccccc2C)cc1	9.4%	-5.0%	-5.6%	-4.2%	-11.4%	11.4%
Cc1sc2c(c1C)c(=O)n(CCc1ccccc1)c(=O)n2Cc1cccc(F)c1	.	-20.6%	5.8µM*	-18.1%	?	.
C/C(=N\NC(=O)Cc1ccccc1)c1ccc(Br)s1	20.3%	-2.0%	1.8%	5.5%	3.4%	12.9%
CCOc1ccc(N2C(=O)/C(=C\c3ccc(O)c(OC)c3)S(=O)(=O)C2c2cccc([N+](=O)[O-])c2)cc1 (stereo not drawn)	6.6%	3.3%	?	0.7%	18.4µM*	-0.6%
O=C(CSc1nc2ccccc2nc1Cc1ccc(Cl)cc1)N1CCCCC1	.	-43.4%	16.4µM*	?	?	.
O=S(=O)(Nc1ccc(-c2ccc(N3CCCC3)nn2)cc1)c1ccccc1Cl	.	-26.3%	-24.2%	?	?	.
Cc1ccc2nc(NC(=O)c3ccccc3F)sc2c1	-2.3%	-1.7%	?	-2.1%	2.6%	-6.5%
CCOc1ccc(C(=O)Nc2ccc3nc(N4CCN(CC)CC4)cc(C)c3c2)cc1	-6.9%	-5.5%	25.9µM*	19.3%	?	-2.1%
c1ccc(-c2cc3c(N4CCCC4)ncnc3s2)cc1	8.8%	-15.1%	20.6µM*	-16.5%	?	22.8%
CN1OC[C@@H]2CN[C@H](c3ccc(-c4cccc(F)c4)cc3)C[C@@H]21	-5.0%	1.2%	?	21.5%	?	-6.6%
CC1(Cc2ccccc2F)C(=O)Nc2c(Cl)ccc(Cl)c21 (stereo not drawn)	-10.4%	-12.2%	?	?	?	?
CC(=O)NC1=NN(C(C)=O)C(C)(c2cccs2)S1 (stereo not drawn)	4.61µM*	-31.1%	?	-15.6%	?	2.91µM*
COc1cccc(C(=O)N(C)c2nnc(-c3ccncc3)s2)c1	8.4%	15.6%	-26.5%	-9.8%	?	-1.2%
COC(=O)CCCC1=CC2=C(c3ccccc3)C(=O)C(C)(OC(=O)C3CCCC3)C(=O)C2=CN1C(CO)CO (stereo not drawn)	-1.0%	-7.8%	-12.5%	?	?	1.8%
Cc1ccc(-c2noc(CCCC(=O)NC3CCCCC3)n2)cc1	-11.3%	-16.2%	13µM*	-23.7%	?	-14.4%
CCOC(=O)c1c(C(C)(C)C)oc2ccc(O)cc12	?	-111.7%	23.1µM*	?	20.6µM*	?
O=c1oc2cc(Oc3c([N+](=O)[O-])cc(C(F)(F)F)cc3[N+](=O)[O-])ccc2c2c1CCCC2	-26.8%	-36.2%	13µM*	?	8.2µM*	?
Cc1ccc(C)c(S(=O)(=O)N2CCN(C(=O)CNC(=O)c3ccc4ccccc4c3)CC2)c1	-17.9%	-85.3%	16.4µM*	-14.9%	?	-18.7%
COc1ccc(C(=O)/C=C/c2cn(CC(O)CN3CCN(C)CC3)c3ccccc23)cc1OC (stereo not drawn)	14.6µM*	-187.1%	?	?	?	16.4µM*
O=C(Nc1ccc(F)cc1)c1cc(S(=O)(=O)N2CCOCC2)cs1	-11.3%	-35.1%	?	-19.1%	-0.4%	7.0%
SMILES	HT1080 IDH1KD tx	HepG2 tox	TDP1 cell noCPT	TGFb SMAD3 inh	TDP1 cell CPT	HT1080NT lethal
CC1(C2CC2)NC(=O)N(CC(=O)N2CCN(c3ccccc3Cl)CC2)C1=O (stereo not drawn)	-1.8%	6.9%	?	-9.6%	-28.9%	-6.6%
COc1ccc(-c2ccc(N(C)C)cc2)cc1C1C2C=CCCC2(C)C(=O)N1Cc1ccccc1 (stereo not drawn)	.	-14.7%	.	1.6%	.	.
CC(C)c1ccc(C2NC(=O)CCC2[N+](=O)[O-])cc1 (stereo not drawn)	-0.5%	-1.8%	-0.5%	-0.4%	-16.9%	8.5%
COc1ccc(SCC(CC(C)C)N2CCN(CCc3ccccc3)CCC2=O)cc1 (stereo not drawn)	.	-0.5%	.	?	.	.
Cn1c2ccccc2c2c(C(=O)NCCCN3CCCC3=O)cn(C3CCCCC3)c(=O)c21	-0.6%	1.9%	?	-27.6%	-27.3%	-3.7%
O=C(NCCc1c[nH]c2ccccc12)C(=O)NCC(c1ccco1)N1CCN(c2ccccc2)CC1 (stereo not drawn)	-1.4%	25.7%	?	12.7%	?	0.7%
O=C(O)C1C(c2ccccc2)C(C(=O)Oc2ccccc2)C1c1ccccc1 (stereo not drawn)	0.8%	-8.9%	-1.7%	-7.7%	12.4%	8.9%
CCc1cc(=O)oc2c(C)c3c(cc12)CN(CCc1ccccc1OC)CO3	.	-22.7%	20.6µM*	28.7%	-40.8%	.
CN(C)/C=N/c1cnc(C(=O)c2ccc(Cl)cc2)n1C	7.4%	-21.3%	?	2.6%	-5.5%	-0.8%
CC(C)c1cnc2c(c1SCC(=O)N1CCCCC1)c(=O)n(C)c(=O)n2C	.	-24.6%	?	-29.4%	23.1µM*	.
C=C1C(=O)OCC2C(C(=O)O)=CC3C(C)C(C)=CC123 (stereo not drawn)	?	-36.3%	18.4µM*	?	18.4µM*	-10.8%
O=C(OCc1ccccc1)N1Cc2ccnnc2CC1c1ccccc1Br (stereo not drawn)	3.8%	2.6%	?	-14.4%	?	-4.9%
CC1(C)C(C=C(Cl)Cl)C1C(=O)N/N=C/c1ccccc1F (stereo not drawn)	-2.1%	-4.6%	29.1µM*	-28.2%	?	-21.0%
